Screening data from PubChem BioAssay.
esBAF inh: blocks esBAF chromatin remodeling in mouse ES cells; AID 602393; reporter increase, % at 12.5 µM; 2% of 350,000 active; Bmi1-luciferase knock-in reporter, 24 h; 100% = twice the neutral-well signal; in the data active = activation above about 40%;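 note: 0% = median of the plate's neutral control wells and 100% = double that signal; a rise in the Bmi1 reporter signal indicates esBAF inhibition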
GAA850 FXN act: increases GAA850 frataxin promoter reporter activity. activation, % at 6 µM. HEK293 lucGAA850 FXN promoter luciferase reporter, 24 h; percent of 10 µM SAHA response. 0.56% of 360,000 active;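 active = activation above the average of all compounds screened plus 3 SD, cutoff fixed separately per campaign, cut at about 7.5% in these data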;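 note: 0% = DMSO wells and 100% = 10 µM SAHA wells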
MITF act: MITF TRPM1 promoter activation in melanoma cells; 0.75% of 300,000 active; SK-MEL-5 TRPM1-promoter luciferase, 24 h; % of positive control, neutral wells = 0; AID 588334; activation, % at 12.5 µM;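 active = mean activation of at least 80% with every replicate also reaching 80%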;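 note: 0% = neutral control wells and 100% = parthenolide positive control wells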
Wnt act: activators of Wnt/beta-catenin signaling; activation, % at 9.35 µM; 1.2% of 300,000 active; Wnt/beta-catenin reporter cell assay, activator, plate reader; in the data active = activation above about 30%, passing the limit was not always enough;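 note: 0% = neutral control wells and 100% = positive control wells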
GAA30 FXN cntr: GAA30 FXN promoter activation counter-screen; shares compounds with GAA850 FXN act; HEK293 lucGAA30 FXN promoter luciferase, 24 h; DMSO = 0%, 5 µM ipriflavone = 100%; activation, % at 6 µM; 66% of 1,900 active;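 active = mean activation above the mean of solvent-only control wells plus 3 SD, cut at about 22% in these data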;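 note: counterscreen of GAA850 promoter hits where activity marks nonselective or luminescence artifacts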
GAA850 confirm: confirmation of GAA850 frataxin (FXN) promoter activators | HEK293 lucGAA850 FXN promoter luciferase reporter, 24 h; 100% = activation by SAHA | 86% of 1,900 active | shares compounds with GAA850 FXN act | activation, % at 6 µM | AID 588351;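 active = mean activation above a set limit taken from the primary screen, cut at about 8% in these data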;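 note: 0% = DMSO wells and 100% = 10 µM SAHA wells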
* = called active by the depositor; ? = inconclusive; . = not tested or not shown. Shown are actives, neighbours in structure and some others; about 2.8% of the full set was active somewhere.

SMILES	esBAF inh	GAA850 FXN act	MITF act	Wnt act	GAA30 FXN cntr	GAA850 confirm
CC1CCN(c2ccc(NC(=S)NC(=O)c3ccco3)cc2)CC1	46*	7.9*	17	.	69*	32*
Cc1ccc(-n2c(C)cc(C(=O)CSc3n[nH]c(N)n3)c2C)cc1	11	3	36	.	.	.
CC(C)(C)c1csc(N/N=C/c2cccnc2)n1	34*	7.9*	58	12	91*	37*
NC[C@H](O)c1ccc(O)c(O)c1	-2	7.6*	2	-2	12	6
Cc1ccc2nc(/C(C#N)=C\c3ccc([N+](=O)[O-])o3)[nH]c2c1	-63	8.1*	-91	.	-52	-13
CC1CCCN(C(=O)c2nn(C)c3c2CSc2ccccc2-3)C1 (configuration not stated)	4	9.6*	.	1	30*	12*
COc1ccc(/C=C/c2nc(-c3ccccc3O)n[nH]2)cc1	.	7.6*	43	38*	94*	23*
CO[C@@H]1CN(C)C(=O)c2cc(NC(=O)C3CC3)ccc2OC[C@@H](C)N(Cc2ccncc2)C[C@H]1C	-3	.	.	.	.	.
Cc1nnc(SCC(=O)c2cc(C)n(-c3ccc4c(c3)OCO4)c2C)s1	70*	11*	25	12	66*	26*
c1ccc(-c2n[nH]c(-c3ccccn3)n2)cc1	6	4	61	.	.	.
C[C@@H]1CCCCO[C@H](CN(C)S(=O)(=O)c2cccs2)[C@@H](C)CN([C@H](C)CO)C(=O)c2cc(NC(=O)Nc3cccc4ccccc34)ccc2O1	-4	.	.	.	.	.
O=C(NCC[C@H]1CC[C@@H](NC(=O)C2CCCC2)[C@@H](CO)O1)c1cnccn1	0	.	.	.	.	.
C[C@H]1CN([C@@H](C)CO)C(=O)c2cc(NS(=O)(=O)c3cccs3)ccc2O[C@H]1CN(C)C(=O)NC1CCCCC1	1	.	.	.	.	.
COc1ccc(-c2noc(-c3ccoc3C)n2)cc1OC	.	7.8*	89*	12	96*	33*
Cc1ccc(C(=O)NC(=S)Nc2ccc(N3CCN(C(=O)c4ccco4)CC3)cc2)cc1	-11	-2	-19	-3	.	.
O=C(NCCc1ccncc1)[C@@H]1N[C@@H]2c3ccc(/C=C/c4ccccc4)c(=O)n3C[C@@H]2[C@H]1CO	9	.	.	.	.	.
O=S(=O)(NCC(Nc1ccc(Cl)cc1)c1ccccc1)c1ccc(Cl)cc1 (configuration not stated)	5	8.5*	-2	-4	7	10.0*
C[C@@H]1CN([C@H](C)CO)C(=O)c2cc(C#CC3(O)CCCC3)cnc2O[C@@H]1CN(C)C(=O)CC1CC1	-4	.	.	.	.	.
O=C(N/N=C/c1ccccn1)c1ccccc1	.	4	30	6	.	.
CCCNC(=O)C[C@@H]1CC[C@H]2[C@@H](COC[C@H](O)CN2C(=O)c2cccnc2)O1	3	.	.	.	.	.
CN(C)c1ccc(O)c2c1CC1CC3C(N(C)C)C(=O)C(C(N)=O)=C(O)[C@@]3(O)C(=O)C1=C2O (some centres not stated)	8	25*	-26	1	24*	7
CCc1nc2sc(C(C)=O)c(N)c2c2c1CCCC2	.	-1	.	-1	.	.
CN(C)c1ccc(O)c2c1CC1CC3[C@@H](N(C)C)C(=O)C(C(N)=O)C(=O)[C@]3(O)C(=O)C1C2=O (some centres not stated)	14	11*	-13	0	35*	11*
CCOC(=O)CSc1ccc(-c2nc3ccccc3[nH]2)cn1	-7	1	5	13	.	.
COc1cc(OC)c(OC)cc1C=Cc1ccc2ccccc2n1	.	8.9*	.	6	67*	30*
SMILES	esBAF inh	GAA850 FXN act	MITF act	Wnt act	GAA30 FXN cntr	GAA850 confirm
C[C@@H]1CN([C@H](C)CO)C(=O)c2cccc(NC(=O)C3CCCCC3)c2O[C@@H]1CN(C)S(=O)(=O)c1cccs1	3	.	.	.	.	.
N#CCSc1ccc(-c2nc3ccccc3[nH]2)cn1	.	7.8*	72	34*	85*	27*
C[C@H]1c2cccc(O)c2C(=O)C2C(=O)C3(O)C(=O)C(C(N)=O)C(=O)[C@@H](N(C)C)[C@@H]3[C@@H](O)[C@@H]21 (some centres not stated)	8	14*	-1	3	41*	13*
COC(=O)C[C@H]1CC[C@H]2[C@H](COc3ccc(NC(=O)Nc4ccc(C)cc4)cc3C(=O)N2C)O1	2	.	.	.	.	.
Cc1cccc(N=Nc2ccc(O)c3ncccc23)c1	.	12*	-70	.	-102	-32
Cc1cc(C(=O)CSc2n[nH]c(N)n2)c(C)n1-c1ccccc1	37	8.9*	4	12	101*	28*
COc1ncnc2sc(-c3ccccc3)cc12	50*	9.0*	74	.	106*	37*
COc1ccccc1C(=O)Nc1ccc2c(c1)OC[C@H](C)N(C)C[C@@H](C)[C@H](OC)CN(C)C2=O	14	.	.	.	.	.
CN1CCN(C(=O)C[C@H]2CC[C@H]3[C@@H](COC[C@H](O)CN3C(=O)Nc3ccc(Cl)cc3)O2)CC1	29	.	.	.	.	.
O=C(N/N=C/c1ccccn1)c1ccc(Cl)cc1	?	12*	-13	20	-77	-20
C[C@@H]1CN([C@H](C)CO)C(=O)Cc2cc(NC(=O)Nc3ccccc3)ccc2O[C@@H]1CN(C)C	3	.	.	.	.	.
N#C/C(=C\c1ccc([N+](=O)[O-])o1)c1nc2ccccc2[nH]1	.	.	.	-15	.	.
C[C@H](CO)N1C[C@H](C)[C@H](CN(C)C(=O)Nc2ccc(F)cc2)Oc2ccc(NC(=O)Cc3ccccc3)cc2CC1=O	3	.	.	.	.	.
CCC(=O)N(C)C[C@@H]1Oc2cc(C#CC(C)(C)O)ccc2S(=O)(=O)N([C@H](C)CO)C[C@H]1C	-2	.	.	.	.	.
Cc1ccc(S(=O)(=O)Nc2ccc3c(c2)C(=O)N([C@H](C)CO)C[C@@H](C)[C@H](CN(C)Cc2ccc4c(c2)OCO4)O3)cc1	1	.	.	.	.	.
Cc1snc(SCC(=O)c2ccc([N+](=O)[O-])cc2)c1C#N	.	4	15	2	.	.
COc1cc(NC(=O)c2cc3ccccc3o2)c(OC)cc1Br	1	17*	-6	.	24*	16*
CN(C)c1nc(C=C(C#N)C#N)c(Cl)n1-c1ccc(F)cc1	.	11*	-100	-1	-57	33*
